Screening data (PubChem)
Tau fibril ThT – blocks human tau fibril formation measured by thioflavin T. P10636. recombinant tau K18 P301L, heparin-induced fibrillization, ThT fluorescence. Potency, µM (series often up to 57.4 µM), without a hit: top-dose activity, negative = inhibition, usual class: inhibitors. 2.1% of 270,000 active; also: nearly all actives have a fitted effect of over 55% in size
Target sequence (P10636 561-689 P618L limits assumed): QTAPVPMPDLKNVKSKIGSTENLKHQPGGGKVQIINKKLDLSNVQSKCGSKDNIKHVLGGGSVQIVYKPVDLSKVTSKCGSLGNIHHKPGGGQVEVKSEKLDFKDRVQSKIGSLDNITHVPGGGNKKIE
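Using a mix of unlabeled (15 uM) and Alexa 594-labeled (0.24 uM) tau K18 P301L, heparin-triggered fibrillization over 6 hr at 37 C was scored by ThT fluorescence.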
TR SRC2 fluor cs – counter-screen for TRb-SRC2 inhibitors: fluorescence interference. TRb/SRC2 Texas Red total fluorescence interference. Potency, µM (series often up to 106 µM), for the others: at the highest dose fluorescence change, negative = quenching. 0.29% of 280,000 active. AID 1479; active = well fitted curve in either direction with a large enough effect; inconclusive = small, poorly fitted or top-dose-only effect
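Flags fluorescent or light-absorbing compounds by total fluorescence, S + 2P, at 555 nm excitation and 632 nm emission. Mixture: 20 nM Texas Red SRC2 peptide, 0.6 uM human TRb LBD, 1 uM T3, 5% DMSO; compound exposure 5 h at ambient temperature.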
Tau fibril FP – blocks human tau fibril formation measured by polarization. P10636. K18 P301L tau heparin fibrillization, Alexa594 FP, 6 h. Potency, µM (top dose mostly 57.7 µM), inactives show at the highest dose activity, negative = inhibition, most hits filed as inhibitors. 0.39% of 280,000 active; also: nearly all actives have a fitted effect of over 55% in size
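Human K18 P301L fragment (15 uM unlabeled plus 0.24 uM Alexa 594-labeled) in 100 mM sodium acetate pH 7 with compound, aggregation induced by 20 uM heparin for 6 hr at 37 C. ThT (30 uM) added for 1 hr, then Alexa 594 FP read.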
TRb SRC2 PPI – TRbeta-SRC2 interaction inhibition | TRbeta-SRC2 peptide binding, fluorescence polarization; receptor liganded with 1 µM T3 | 0.065% of 280,000 active | Potency, µM (titrated, usually from 106 µM), inactives show at the top dose activity change, negative = inhibition, actives largely listed as inhibitors | AID 1469 | P10828;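 also: plate controls were bound peptide for no effect and peptide without receptor for full effect; nearly all actives have a fitted effect of over 50% in size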
Target sequence (P10828 whole entry, looked up): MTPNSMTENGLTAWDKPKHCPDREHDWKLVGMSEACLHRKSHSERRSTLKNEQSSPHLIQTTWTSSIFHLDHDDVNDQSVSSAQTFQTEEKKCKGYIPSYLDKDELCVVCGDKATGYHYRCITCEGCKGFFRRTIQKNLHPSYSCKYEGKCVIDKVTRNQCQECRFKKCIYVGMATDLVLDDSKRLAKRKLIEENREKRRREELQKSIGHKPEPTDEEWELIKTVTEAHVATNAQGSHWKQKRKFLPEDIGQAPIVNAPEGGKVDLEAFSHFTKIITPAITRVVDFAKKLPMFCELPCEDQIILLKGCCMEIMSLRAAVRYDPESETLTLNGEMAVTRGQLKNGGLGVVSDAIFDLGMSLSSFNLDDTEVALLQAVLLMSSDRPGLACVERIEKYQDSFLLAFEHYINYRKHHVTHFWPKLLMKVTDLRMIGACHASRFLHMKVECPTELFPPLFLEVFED
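Human TRb LBD (0.6 uM) plus Texas Red-labeled SRC2 peptide (20 nM), 1uM T3, 5% DMSO, 5 hr at ambient temperature. Decreased polarization (555/632 nm) flags inhibition; data normalized to free and bound peptide controls.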
Tau fluor counter – counter-screen for tau fibril formation inhibitors; Potency, µM (highest dose often 57.7 µM), inactives show at the highest dose activity change, negative = decrease; AID 1463; 0.93% of 280,000 active; tau K18 P301L Alexa594 fluorescence, heparin fibrillization; also: nearly all actives have a fitted effect of over 55% in size
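Human tau K18 P301L (15 uM unlabeled, 0.24 uM Alexa 594-labeled) in 100 mM sodium acetate pH 7 with 20 uM heparin, 6 hr at 37 C. ThT 30 uM added, 1 hr ambient; Alexa 594 FP and total fluorescence read at 555/632 nm.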
Numbers without * were called inactive; u = inconclusive; x = no result shown; [ ] = another dose, or the depositor's remark. Rows were chosen to be rich in hits. Some 3.1% of all compounds tested hit in one or more screens of this group. Unless noted, calls follow the shape of the dose curve; as a rule, active = well fitted curve in the direction sought with a large enough effect; inconclusive = small, poorly fitted or top-dose-only effect, or another doubt; inactive = no such curve, though single readings can be large; an effect the other way counts as inactive or inconclusive. Unless noted, % is scaled to controls: 0 for no effect and ±100 for the full control effect; potency is read from the fitted curve at half-maximal effect.

SMILES	Tau fibril ThT	TR SRC2 fluor cs	Tau fibril FP	TRb SRC2 PPI	Tau fluor counter
Cc1ccccc1C(=O)Nc1cccc(NC(=O)c2ccc(C(C)(C)C)cc2)c1	2%	0.16µM*[quencher]	-20%	-24%[53 µM]	-6%
COc1cccc(-n2c(SCc3cc(=O)oc4cc(O)c(O)cc34)nc3ccccc3c2=O)c1	25µM*	-29%	u	6%	14µM*[quencher]
O=C(Nc1ccc(N2CCOCC2)cc1)Nc1ccc(Cl)c(Cl)c1	13µM*	-7%	u	-2%	8.9µM*[quencher]
Cc1cc[n+](-c2[nH]c(=O)sc2/C=N/N=C(\[O-])CCn2c3ccccc3c3ccccc32)cc1	28µM*	-2%	u	-1%	u
CC(C)OP(=O)(OC(C)C)C(Nc1ccc([N+](=O)[O-])cc1)c1cccc([N+](=O)[O-])c1 (stereo unspecified)	-14%	-3%	1%	3%	-21%
CCCSCCCNC(=O)Cn1c(-c2cccs2)cc2ccccc21	-4%	-18%	2%	-1%	-22%
O=C(N/N=C\c1ccc([N+](=O)[O-])o1)c1ccc(O)cc1	x	-2%[53 µM]	x	4%[53 µM]	x
CC(=O)Nc1sc(NC(=O)c2ccccc2)nc1-c1cccs1	u	-4%	-1%	-2%	-12%
Cc1ccc(Nc2c(-c3ccccn3)nc3cc(C)ccn23)cc1	u	-2%	9%	-5%	-26%
CCOC(=O)/C(=C/C1=CC(=C/N(C)C)/C(=O)O1)C(C)=O	u	-2%	3%	3%	-15%
CCOC(=O)c1c(C)[nH]c(-c2csc(N)n2)c1C	25µM*	4%	u	5%	u
CCOc1cccc(CNCCO)c1OCc1ccc(Cl)cc1Cl	-12%	-2%	0%	-14%	-8%
C(=N\NC1=Nc2cccc3cccc1c23)/c1cccnc1	2.8µM*	-8%	13%	5%	-26%
COc1cc(/C=C/C(=O)N2CCCCC2=O)cc(OC)c1OC	11µM*	-2%	u	0%	-15%
COc1ccc(-c2csc(/C(C#N)=C\c3ccc(OC)c([N+](=O)[O-])c3)n2)cc1	u	-1%	0%	4%	-27%
Cc1c(O)c2c(=O)n(-c3ccccc3)c(-c3ccccc3)cc2oc1=O	3%	0%	3%	12%	7%
COc1ccc(C2CC(=O)N3CN(c4ccc(C)c(Cl)c4)CSC3=C2C#N)cc1OC (stereo unspecified)	14µM*	3%	22µM*	1%	-28%
Cc1cccc(CNc2ncnc3ccc(-c4cccc(NS(C)(=O)=O)c4)cc23)c1	u	3%	18µM*	-4%	u
Cc1cc([N+](=O)[O-])ccc1NC(=O)CSc1nccc(=O)[nH]1	-2%	0%	4%	3%	-1%
CC(=O)c1cccc(Nc2nc(-c3cccc(C)c3)nc3ccccc23)c1	-8%	0%	7.1µM*	-1%	2.8µM*[quencher]
CC(C)OP(=O)(OC(C)C)/C(C=O)=N\Nc1ccc([N+](=O)[O-])cc1	16µM*	-6%	5%	0%	-11%
CCc1cc2c(N=Nc3c(O)[nH]c4ccccc34)ncnc2s1	u	0%	-4%	5%	-5%
Cc1cc(N2CCCCC2)nc2ccc(NC(=O)c3cccc(F)c3)cc12	u	0%	10%	5%	13µM*[quencher]
O=C(O)C1(C(=O)Nc2ccc(Cl)cc2Cl)CC1	x	0%[201 µM]	x	0%[201 µM]	x
N=C1/C(=C\c2ccc(SCc3ccco3)o2)C(=O)N=C2SC=NN12	6.3µM*	u	-7%	-6%	-8%
SMILES	Tau fibril ThT	TR SRC2 fluor cs	Tau fibril FP	TRb SRC2 PPI	Tau fluor counter
Oc1[nH]c2ccccc2c1N=NC(=S)N1CCOCC1	8.9µM*	-3%	-11%	-8%	-18%
CCOc1ccc(C(=O)c2ccc(OC)c(O)c2O)cc1	16µM*	-1%	u	2%	u
N=c1c(-c2nc3ccccc3[nH]2)cc(C(=O)c2ccco2)nn1-c1ccccc1	16µM*	-1%	10%	5%	u
CC(C)(C)C1CCC(=NNc2ccc(S(N)(=O)=O)cc2[N+](=O)[O-])CC1 (stereo unspecified)	13µM*	-1%	11%	9%	u
COc1ccc(Cl)cc1NC(=O)c1sc2nc(-c3ccc(OC)c(OC)c3)ccc2c1N	u	-21%	4%	0%	u
COc1ccc(COc2cc(-c3cccc(OC)c3)nc3ccc(NC(C)=O)cc23)cc1	-5%[81.4 µM]	3%	u	5%	-24%[81.3 µM]
COc1c(O)c(O)cc2c1oc1c3ccccc3oc(=O)c21	7.9µM*	-10%	u	10%	10µM*[quencher]
CC#CCN1c2ccccc2[C@]23C[C@@H](C(=O)OC)N(S(=O)(=O)c4ccc(Br)cc4)C2=NC(C(=O)OC)=C(C(=O)OC)[C@H]13	-16%[11.5 µM]	-5%[11.2 µM]	-2%[11.6 µM]	6%[11.2 µM]	-24%[11.6 µM]
COC(=O)C/C=C\[C@@H](C)[C@@H](/C=N\O[C@@H](C)CN1CCCCc2nc(C)c(C)cc21)OC	-3%[11.5 µM]	-8%[11.2 µM]	1%[11.6 µM]	4%[11.2 µM]	-2%[11.6 µM]
CCOC(=O)c1cn(CC)c2ccc(S(=O)(=O)N3CCC(C)CC3)cc2c1=O	6%	-2%	-3%	-4%	-9%
COc1ccc(C2c3c(oc4ccccc4c3=O)C(=O)N2c2ccccn2)cc1OC (stereo unspecified)	11%	-2%	6%	3%	19%
C/C(=N\NC(=O)c1ccccc1O)C1C(=O)c2ccccc2C1=O	5µM*	u	12%	0%	u
CS[C@@H]1SC[C@H]2C(=O)N(C)C(C(C)C)C(=O)OC[C@@H](NC(=O)c3cnc4ccccc4n3)C(=O)N[C@@H](C)C(=O)N(C)[C@H]1C(=O)N(C)C(C(C)C)C(=O)OC[C@@H](NC(=O)c1cnc3ccccc3n1)C(=O)N[C@@H](C)C(=O)N2C (stereo partly specified)	x	1%	x	5%	x
NC(=O)c1csc(-c2ccncc2)n1	-4%	0%	-12%	-15%	-6%
CCOC(=O)c1ccc(NC(=O)Cn2nc(SC)c(S(=O)(=O)c3ccc(Cl)cc3)c2N)cc1	-7%	5%	13µM*	-5%	u
Cc1ccc(NC(=O)CSc2c3c(nc4ccccc24)CCCC3)cc1F	u	0%	-2%	-6%	-17%
CCOC(=O)c1ccc(N2C(=O)c3n[nH]c(C)c3C2c2ccc(OCC)cc2)cc1 (stereo unspecified)	1%	-1%	u	-6%	-24%
CCOC(=O)c1c(NC(=O)CSc2nnnn2-c2ccc(OC)cc2)sc(C)c1C	32µM*	-2%	u	0%	-27%
CC(=O)Nc1ccc(-c2csc(Nc3ccccn3)n2)cc1	x	-3%	15%	4%	u
O=C(Nc1sc2c(c1C(=O)Nc1cccc(Cl)c1)CCCC2)c1cccs1	11µM*	3%	u	-3%	-17%
O=C(NCCc1ccccc1)c1nc(-c2ccc(Cl)cc2)n2c1CCCCC2	-8%	u	6%	0%	-3%
COC(=O)c1ccc(Nc2ncnc3c2nc2n3CCCC2)cc1	-12%	18µM*[quencher]	2%	-17%	9%
